Test results from PubChem BioAssay (EPA / NIEHS).
Values joined by “and” are separate entries in the source; they are usually repeats but may differ in a detail not shown here. Equal values may be shown once. Inconclusive results are not listed. Where a structure was tested more than once in an assay, its records may differ in their call. Active and inactive are the calls of the source. The calls were made as follows, unless noted: active = hit-call score of the fitted dose curve at least 0.9, where 1 is the maximum; inactive = score below 0.9. Peptide text beside a SMILES is read from it.

Columns and labels:
[1] = target: Estrogen receptor (Homo sapiens) (UniProt P03372); assay: CCTE_Deisenroth_AIME_384WELL_LUC_Shift: CCTE's 384-well Estrogen Receptor Transactivation Assay with AIME metabolic competence data shift (ERTA luciferase; difference in metabolism positive and negative), Deisenroth Lab (AID 2284041);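 also: shift is response with S9 minus without S9 so positive means metabolism raised ER signal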
Procedure, shortened: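 Test chemicals (0.002–200 uM, 10-point) were pre-incubated 2 h with alginate microspheres containing phenobarbital/beta-naphthoflavone-induced male Sprague Dawley rat liver S9 or water, then medium was transferred to VM7Luc4E2 cells for 24 h luciferase readout; shift = S9-positive minus S9-negative normalized response.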

[2] = CCTE_Shafer_MEA_dev_active_electrodes_number: CCTE's Neural Network Formation Assay for Number of Active Electrodes, Shafer Lab (AID 2284040; active = hit-call score of the fitted dose curve at least 0.9, where 1 is the maximum;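 as to AC50: potency for loss of active electrodes versus DMSO so lower counts are hits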)
Procedure, shortened: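 Counts electrodes per well firing at least 5 spikes/min, recorded on days 5, 7, 9 and 12 in rat cortical cultures dosed continuously from plating (treatment refreshed DIV 5, 9). Value is the area under the curve over recordings, fitted downward relative to DMSO.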

[3] = CCTE_Shafer_MEA_dev_burst_rate: CCTE's Neural Network Formation Assay for Burst Rate, Shafer Lab (AID 2284042)
Experimental: CCTE_Shafer_MEA_dev assay is conducted using Axion Biosystems 48 well microelectrode array (MEA) plates and Maestro recording system. Each well of the MEA plate contains a grid of 16 microelectrodes embedded in the culture surface. Electrically active cells, such as neurons, can be cultured over the electrodes, and electrical activity in these cells can be recorded extracellularly. The spontaneous firing of neurons is captured from each electrode on a microsecond timescale providing both temporally and spatially precise data. […] The CCTE_Shafer_MEA_dev assay uses primary cultures of rat cortical neurons. Recordings are made on days post-plating 5, 7, 9 and 12. As these cultures mature over time, neural networks develop functional activity and form cohesive networks in which electrical activity can be highly coordinated. CCTE_Shafer_MEA_dev_burst_rate is 1 of 19 assay components of the CCTE_Shafer_MEA_dev assay. It measures the frequency of single-electrode bursts (temporally-clustered groups of action potential firing) as the total number of bursts divided by the length of the recording in a microelectrode array (MEA) using Axion Biosystems Maestro 768 channel amplifier with the AxIS adaptive spike detector. The mean bursting rate is averaged across the active electrodes to report a well-mean value. To collapse across multiple recordings made on days post-plating 5, 7, 9 and 12, the trapezoidal area-under-the-curve of the component is calculated.Data from the assay component CCTE_Shafer_MEA_dev_burst_rate was analyzed into 1 assay endpoint. This assay endpoint, CCTE_Shafer_MEA_dev_burst_rate, was analyzed in the negative analysis fitting direction relative to DMSO as the negative control and baseline of activity. Using a type of functional reporter, gain or loss-of-signal activity can be used to understand electrical activity.
On the day prior to culture, each well was coated thoroughly with 150 uL of 0.05% polyethyleneimine (PEI, Sigma Cat P3143) in 50 mM HEPES (Sigma Cat H7523) at a pH of 8. The plate was incubated at 37C for one hour. PEI was rinsed out with 500 uL of sterile water three times. Plates were stored at 4C until the day of culture. This culture was plated at a seeding density of 1.5 x 10^5 cells/well on a 48-well MEA plate, prepared as described above. Cells were administered via a 25 uL media/laminin ([…]; Sigma Cat L2020-1MG) drop directly onto the microelectrode array, as adding the cells with the laminin results in better attachment than pre-coating with laminin. After 2 hours, an additional 475 uL of cortical media was added and the cells returned to the incubator. Exposure starts at day 0 of plating and is continued over twelve days of network development until the experiment is terminated. Cells are fed with fresh medium on DIV 5 and 9, following the recordings on those days. The entire volume of media in the well is exchanged and any vehicle or compound treatment is renewed. Complete details are found in OP-NHEERL/ISTD/SBB/TJS/2015-03-r0 (available on request, email shafer.tim@epa.gov). Measurement of the electrical activity is non-invasive, and recordings can be made from the same plate over multiple different days of the culture. In cortical neurons, this allows for the measurement of extracellular action potentials over the period during which networks form in the MEA plate.

[4] = CCTE_Shafer_MEA_dev_bursting_electrodes_number: CCTE's Neural Network Formation Assay for Number of Bursting Electrodes, Shafer Lab (AID 2284043; active = hit-call score of the fitted dose curve at least 0.9, where 1 is the maximum)
Procedure, shortened: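 Number of electrodes reaching ≥1 burst every 2 min was recorded at DIV 5, 7, 9 and 12 and collapsed as trapezoidal area under the curve. Cultures were rat cortical neurons on MEA plates, dosed continuously from plating with medium and treatment refreshed on DIV 5 and 9.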

[5] = CCTE_Shafer_MEA_dev_per_burst_interspike_interval: CCTE's Neural Network Formation Assay for Burst Interspike Interval, Shafer Lab (AID 2284044);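 also: mean spike spacing inside bursts as AUC over recordings on days 5 7 9 12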;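 as to AC50: potency for a decrease of within-burst interspike interval below DMSO level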
Procedure, shortened: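 Spontaneous activity of maturing rat cortical networks is recorded on DIV 5, 7, 9 and 12 under chronic compound exposure beginning at plating. Endpoint: burst interspike interval well-mean, collapsed into trapezoidal AUC and fitted in the negative direction relative to DMSO.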

[6] = CCTE_Shafer_MEA_dev_burst_duration_mean: CCTE's Neural Network Formation Assay for Mean Burst Duration, Shafer Lab (AID 2284045);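 as to AC50: curve fitted for loss meaning shorter burst duration than DMSO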
Procedure, shortened: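 Mean single-electrode burst duration (first to last spike), averaged over bursting electrodes per well, then integrated as area-under-curve across recordings at days 5, 7, 9 and 12. Rat cortical cultures on MEAs, compound present from plating, refreshed at feeds.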

[7] = CCTE_Shafer_MEA_dev_interburst_interval_mean: CCTE's Neural Network Formation Assay for Mean Interburst Interval, Shafer Lab (AID 2284046);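 also: well-mean interburst interval of bursting electrodes as AUC over four recording days; curve fitted for decrease in interburst interval relative to DMSO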
Procedure, shortened: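 Primary rat cortical neurons on PEI-coated 48-well MEA plates (laminin added with cells at plating) (16 electrodes/well), exposed from plating day 0 with renewal at DIV 5 and 9. Mean inter-burst interval averaged over bursting electrodes, AUC across days 5, 7, 9, 12; DMSO baseline.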

[8] = CCTE_Shafer_MEA_dev_inter_network_spike_interval_mean: CCTE's Neural Network Formation Assay for Mean Inter-network Spike Interval, Shafer Lab (AID 2284047)
Procedure, shortened: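 Mean time between consecutive network-spike peaks, recorded extracellularly (adaptive spike detection) on DIV 5, 7, 9 and 12, summarized as trapezoidal AUC. Rat cortical cultures on MEAs dosed continuously days 0–12, re-dosed at feeds; loss-of-signal fit relative to DMSO.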

[9] = CCTE_Shafer_MEA_dev_network_spike_number: CCTE's Neural Network Formation Assay for Number of Network Spikes, Shafer Lab (AID 2284048);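 also: synchronized bursts across electrodes counted on days 5 7 9 12 and integrated as AUC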;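 as to AC50: fit as a loss of signal meaning fewer network spikes than DMSO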
Procedure, shortened: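 Number of network spikes (coordinated firing across electrodes) recorded on days 5, 7, 9 and 12 and summarised as area under the curve. Rat cortical cultures on MEA, continuous compound exposure with full medium/treatment exchange at DIV 5 and 9.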

[10] = CCTE_Shafer_MEA_dev_network_spike_peak: CCTE's Neural Network Formation Assay for Mean Number of Electrodes in Network Spike, Shafer Lab (AID 2284049);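 as to AC50: fitted for loss of signal meaning fewer electrodes in network spikes than DMSO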
Procedure, shortened: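 Rat cortical primary culture, 1.5 x 10^5 cells/well, 48-well MEA (16 electrodes/well). Dosing day 0 through DIV 12, full media/compound exchange DIV 5, 9. AxIS adaptive spike detection; AUC over days 5/7/9/12; loss-of-signal vs DMSO.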

Sequence of Estrogen receptor (Homo sapiens) (P03372 whole entry, looked up): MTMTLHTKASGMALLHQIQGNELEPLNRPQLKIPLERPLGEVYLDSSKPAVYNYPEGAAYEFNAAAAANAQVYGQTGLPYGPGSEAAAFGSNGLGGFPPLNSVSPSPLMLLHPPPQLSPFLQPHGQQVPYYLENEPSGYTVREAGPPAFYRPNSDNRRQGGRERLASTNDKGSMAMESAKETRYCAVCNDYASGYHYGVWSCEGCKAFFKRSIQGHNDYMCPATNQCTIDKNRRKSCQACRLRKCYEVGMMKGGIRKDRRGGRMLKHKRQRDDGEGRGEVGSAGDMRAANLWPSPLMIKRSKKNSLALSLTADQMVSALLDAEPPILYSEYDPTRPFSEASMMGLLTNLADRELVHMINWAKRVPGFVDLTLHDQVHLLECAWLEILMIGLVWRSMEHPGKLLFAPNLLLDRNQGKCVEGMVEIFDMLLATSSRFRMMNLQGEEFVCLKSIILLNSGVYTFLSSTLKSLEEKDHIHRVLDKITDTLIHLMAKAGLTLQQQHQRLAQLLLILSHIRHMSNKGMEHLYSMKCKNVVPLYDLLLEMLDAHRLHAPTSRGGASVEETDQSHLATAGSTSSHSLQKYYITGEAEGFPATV

CC1=NN(c2ccc(S(=O)(=O)O)cc2)C(=O)C1N=Nc1ccccc1 (stereo not drawn)
outcome [1]: inactive

O=C(Nc1ccccc1)c1cc(Cl)ccc1O
outcome [1]: inactive

C/C=C/C=C/CCCCCCCO
outcome [1]: inactive

CCCCCCCCCCCCc1ccc(O)cc1
outcome [1]: inactive

Cc1c(C(=O)c2c[nH]n(C)c2=O)ccc(S(C)(=O)=O)c1C1=NOCC1
outcome [2]: inactive | outcome [3]: inactive | outcome [4]: inactive | outcome [5]: inactive | outcome [6]: inactive | outcome [7]: inactive | outcome [8]: inactive | outcome [9]: inactive | outcome [10]: inactive

O=S(=O)(O)c1ccc(N=Nc2c(O)ccc3ccccc23)cc1
outcome [1]: inactive

O=C(Oc1ccccc1)c1ccccc1O
AC50 [1]: 38.4 µM (active)

CCCCNS(=O)(=O)c1ccccc1
outcome [2]: inactive | outcome [1]: inactive | outcome [3]: inactive | outcome [4]: inactive | outcome [5]: inactive | outcome [6]: inactive | outcome [7]: inactive | outcome [8]: inactive | outcome [9]: inactive | AC50 [10]: 78.5 µM (active)

CC(C)c1cc(C(C)C)cc(C(C)C)c1
outcome [1]: inactive

C=CCOC(=O)c1ccc(C(=O)OCC=C)c(C(=O)OCC=C)c1
outcome [1]: inactive

O=C(O)c1ccc2c(c1)C(=O)OC2=O
outcome [1]: inactive

C=C(C)C1CC=C(C)CC1 (stereo not drawn)
outcome [1]: inactive

CCCCCCCCCCCCCC(=O)OC(C)C
outcome [1]: inactive

CCCCNC(=S)NCCCC
outcome [1]: inactive

CCCCCCOc1ccc(N)cc1
AC50 [1]: 42.7 µM (active)

CC(=O)OCc1ccccc1
outcome [1]: inactive

CCCCCCCCCCCCCCCCCCOS(=O)(=O)O
outcome [1]: inactive

O=C(O)CC(C(=O)O)S(=O)(=O)O (stereo not drawn)
outcome [1]: inactive

C[N+](C)(C)CCCNS(=O)(=O)C(F)(F)C(F)(F)C(F)(F)C(F)(F)C(F)(F)C(F)(F)C(F)(F)C(F)(F)F
AC50 [2]: 1.13 µM (active) and 1.65 µM (active) | outcome [3]: inactive | AC50 [4]: 1.55 µM (active) and 4.37 µM (active) | AC50 [5]: 2.98 µM (active) | outcome [5]: inactive | outcome [6]: inactive | AC50 [7]: 2.43 µM (active) and 4.96 µM (active) | outcome [8]: inactive | AC50 [9]: 1.43 µM (active) | outcome [9]: inactive | AC50 [10]: 1.11 µM (active) and 1.4 µM (active)

CC(=O)/C=C/C1C(C)=CCCC1(C)C (stereo not drawn)
outcome [1]: inactive

COC(=O)[C@H](Cc1ccccc1)NC(=O)[C@@H](N)CC(=O)O (H-Asp-Phe-OMe)
outcome [2]: inactive | outcome [1]: inactive | outcome [3]: inactive | outcome [5]: inactive | outcome [6]: inactive | outcome [7]: inactive | outcome [8]: inactive | outcome [9]: inactive | outcome [10]: inactive

C[Si](C)(C)N[Si](C)(C)C
outcome [1]: inactive

CCCCNS(=O)(=O)c1ccc(C)cc1
AC50 [1]: 0.0002 µM (active)

CC(C)(C)N
outcome [1]: inactive

COC(=O)c1ccccc1C
outcome [1]: inactive

Cc1noc(NS(=O)(=O)c2ccc(N)cc2)c1C
outcome [3]: inactive | outcome [4]: inactive | outcome [5]: inactive | AC50 [6]: 24.1 µM (active) | outcome [7]: inactive | outcome [8]: inactive | outcome [9]: inactive | outcome [10]: inactive
